Values joined by “and” are separate entries in the source; they are usually repeats but may differ in a detail not shown here. Equal values may be shown once. Some compounds were tested as several samples or in several runs, with calls that do not always agree. Active and inactive are the calls of the source. Where a call stands in place of a potency, no number is given. Unless noted, the call rests on the fitted dose curve; in most records, active means well fitted curve in the direction sought with a large enough effect in the repeat runs; inconclusive means weak or mixed curves; inactive means no such curve, though single readings can be large; an effect the other way counts as inactive or inconclusive.
Experiments:
[1] = test system: thyroid hormone receptor (rat, GH3 cells); experiment: qHTS assay to identify small molecule agonists of the thyroid receptor (TR) signaling pathway (AID 743066; calls by dose curve)
[2] = qHTS assay to identify small molecule antagonists of the estrogen receptor alpha (ER-alpha) signaling pathway - cell viability counter screen (AID 743074; calls by dose curve;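 further: HEK293 cells carrying ER-alpha-UAS-bla reporter stimulated with 17beta-estradiol; nearly all actives have a fitted effect of over 45% in size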)
[3] = molecular target: Estrogen receptor (Homo sapiens) (UniProt P03372); experiment: qHTS assay to identify small molecule agonists of the estrogen receptor alpha (ER-alpha) signaling pathway (AID 743075; calls by dose curve;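 further: HEK293 GripTite cells with ER-alpha and UAS-driven beta-lactamase reporter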; further: potency means the concentration at half of the fitted maximal effect)
Chain of Estrogen receptor (Homo sapiens) (P03372 whole entry, looked up): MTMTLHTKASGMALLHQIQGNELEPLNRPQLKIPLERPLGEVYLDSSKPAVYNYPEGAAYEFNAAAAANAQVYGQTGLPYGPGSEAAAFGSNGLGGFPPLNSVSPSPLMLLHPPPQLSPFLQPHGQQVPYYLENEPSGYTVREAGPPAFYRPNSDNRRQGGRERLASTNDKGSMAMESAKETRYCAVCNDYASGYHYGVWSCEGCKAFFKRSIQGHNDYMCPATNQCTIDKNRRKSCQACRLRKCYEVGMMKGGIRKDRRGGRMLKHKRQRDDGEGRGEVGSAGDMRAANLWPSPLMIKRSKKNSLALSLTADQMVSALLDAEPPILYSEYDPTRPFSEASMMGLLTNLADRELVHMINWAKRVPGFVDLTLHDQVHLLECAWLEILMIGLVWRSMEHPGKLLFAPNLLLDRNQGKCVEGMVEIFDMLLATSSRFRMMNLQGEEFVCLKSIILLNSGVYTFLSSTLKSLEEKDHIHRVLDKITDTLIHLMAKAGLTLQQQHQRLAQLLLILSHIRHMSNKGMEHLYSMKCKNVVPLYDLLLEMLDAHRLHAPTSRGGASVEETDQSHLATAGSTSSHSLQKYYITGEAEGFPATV

[4] = molecular target: Estrogen receptor (Homo sapiens) (UniProt P03372); experiment: qHTS assay to identify small molecule agonists of the estrogen receptor alpha (ER-alpha) signaling pathway using the BG1 cell line (AID 743079); further: nearly all actives have a fitted effect of over 20% in size; further: potency means the concentration at half of the fitted maximal effect
[5] = qHTS assay to identify small molecule antagonists of the estrogen receptor alpha (ER-alpha) signaling pathway using the BG1 cell line (AID 743080; calls by dose curve;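 further: BG1 cells stimulated with 17beta-estradiol alongside compound; nearly all actives have a fitted effect of over 25% in size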; further: potency means the concentration at half of the fitted maximal effect)
Method in brief: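 Luminescence from a 4×ERE-luciferase reporter in BG1-Luc-4E2 cells served as read-out. Cells, pre-cultured 5 days in stripped-serum phenol-red-free medium, were exposed to compound with 17beta-estradiol co-stimulation for 21.5 h at 37 C.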

[6] = qHTS assay to identify small molecule antagonists of the estrogen receptor alpha (ER-alpha) signaling pathway using the BG1 cell line - cell viability counter screen (AID 743081);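 further: compound given together with 17beta-estradiol as the ER stimulus; series mostly up to about 70 µM; nearly all actives have a fitted effect of over 45% in size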
Aromatase (Homo sapiens) = Aromatase (Homo sapiens) (UniProt P11511); experiment: qHTS assay to identify aromatase inhibitors (AID 743083); further: nearly all actives have a fitted effect of over 55% in size; further: potency means the concentration at half of the fitted maximal effect
Chain of Aromatase (Homo sapiens) (P11511 whole entry, looked up): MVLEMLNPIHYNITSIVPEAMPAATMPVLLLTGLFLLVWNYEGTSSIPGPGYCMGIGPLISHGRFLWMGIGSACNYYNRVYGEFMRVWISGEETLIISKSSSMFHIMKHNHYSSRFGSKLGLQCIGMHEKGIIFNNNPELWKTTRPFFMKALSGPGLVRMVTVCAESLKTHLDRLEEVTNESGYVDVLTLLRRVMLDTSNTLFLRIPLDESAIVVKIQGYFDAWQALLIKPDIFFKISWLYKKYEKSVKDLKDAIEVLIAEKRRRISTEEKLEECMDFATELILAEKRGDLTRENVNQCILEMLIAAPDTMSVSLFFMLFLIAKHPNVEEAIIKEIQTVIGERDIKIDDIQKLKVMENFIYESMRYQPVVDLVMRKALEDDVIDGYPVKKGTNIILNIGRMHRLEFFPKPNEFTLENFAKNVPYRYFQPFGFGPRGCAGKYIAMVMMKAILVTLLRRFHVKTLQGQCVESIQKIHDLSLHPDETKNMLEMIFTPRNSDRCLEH

[7] = qHTS assay to identify aromatase inhibitors - cell viability counter screen (AID 743084);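 further: cells stimulated with testosterone during compound exposure; nearly all actives have a fitted effect of over 55% in size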
[8] = molecular target: Aryl hydrocarbon receptor (Homo sapiens) (UniProt P35869); experiment: qHTS assay to identify small molecule that activate the aryl hydrocarbon receptor (AhR) signaling pathway (AID 743085); further: nearly all actives have a fitted effect of over 15% in size; further: potency means the concentration at half of the fitted maximal effect
Chain of Aryl hydrocarbon receptor (Homo sapiens) (P35869 whole entry, looked up): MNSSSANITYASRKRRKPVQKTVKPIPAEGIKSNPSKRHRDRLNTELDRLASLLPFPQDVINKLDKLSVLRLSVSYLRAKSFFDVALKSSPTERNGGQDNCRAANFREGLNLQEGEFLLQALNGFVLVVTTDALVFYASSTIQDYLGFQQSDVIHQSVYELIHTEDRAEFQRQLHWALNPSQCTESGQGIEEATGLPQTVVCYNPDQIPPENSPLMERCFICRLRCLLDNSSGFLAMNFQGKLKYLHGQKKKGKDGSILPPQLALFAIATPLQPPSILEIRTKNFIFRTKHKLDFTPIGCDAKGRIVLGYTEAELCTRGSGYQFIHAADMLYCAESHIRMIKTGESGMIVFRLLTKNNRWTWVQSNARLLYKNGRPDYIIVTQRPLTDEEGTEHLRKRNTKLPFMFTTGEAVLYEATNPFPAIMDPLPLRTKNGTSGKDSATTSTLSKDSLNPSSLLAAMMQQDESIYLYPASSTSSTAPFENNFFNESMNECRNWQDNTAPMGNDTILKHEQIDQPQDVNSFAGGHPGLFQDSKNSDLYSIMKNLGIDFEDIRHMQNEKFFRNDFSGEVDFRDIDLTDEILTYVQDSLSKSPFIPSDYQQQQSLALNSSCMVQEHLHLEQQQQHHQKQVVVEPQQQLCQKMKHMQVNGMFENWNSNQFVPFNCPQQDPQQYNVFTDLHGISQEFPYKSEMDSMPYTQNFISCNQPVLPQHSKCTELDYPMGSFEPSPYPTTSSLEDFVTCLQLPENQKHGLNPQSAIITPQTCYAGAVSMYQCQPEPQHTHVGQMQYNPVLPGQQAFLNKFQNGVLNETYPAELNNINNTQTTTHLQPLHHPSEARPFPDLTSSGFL
Method in brief: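 Luminescence read-out: ONE-Glo reagent, 30 min at room temperature, in HG2L7.5c1 HepG2 reporter cells treated 24 h at 37C. Viability was measured beforehand by CellTiter-Fluor fluorescence after 30 min at 37C.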

[9] = molecular target: Estrogen receptor (Homo sapiens) (UniProt P03372); experiment: qHTS assay to identify small molecule antagonists of the estrogen receptor alpha (ER-alpha) signaling pathway (AID 743069; active means well fitted curve in the direction sought with a large enough effect in the signal ratio in the repeat runs, not every such curve was filed as active; inconclusive means weak or mixed curves, or effect the other way; inactive means no such curve, though single readings can be large or run the other way; the % refers to the signal ratio)
Method in brief: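 Beta-lactamase FRET fluorescence is read after 2 hr at room temperature with LiveBLAzer B/G substrate. Before that, ER-alpha-bla HEK293 cells sit 4 hr after plating, then receive compound plus 17beta-estradiol and incubate 18 hr at 37C.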

Row | SMILES | outcome [1] | Potency [2] | Potency [3] | Potency [4] | Potency [5] | outcome [6] | Potency (Aromatase (Homo sapiens)) | outcome [7] | Potency [8] | Potency [9]
1 | CC(Br)C(=O)O (centres undefined) | inactive | inactive | inactive | inactive | inactive | inactive | inactive | inactive | inactive | 
2 | BrCCBr | inactive | inactive | inactive | inactive |  | inactive | inactive | inactive | inactive | inactive
3 | CC(=O)C=C(C)C | inactive | inactive | inactive | inactive |  | inactive | inactive | inactive | inactive | inactive
4 | CCC12COCN1COC2 | inactive | inactive | inactive | inactive |  | inactive | inactive | inactive | inactive | inactive
5 | C#CCN(C)[C@H](C)Cc1ccccc1 | inactive | inactive | inactive | inactive |  | inactive | inactive | inactive | inactive | inactive
6 | CCNc1nc(NC(C)(C)C)nc(SC)n1 | inactive | inactive | inactive | inactive |  | inactive | inactive | inactive | 1.52 µM (active) | inactive
7 | CC(C#N)CCC#N (centres undefined) | inactive | inactive | inactive | inactive |  | inactive | inactive | inactive | inactive | inactive
8 | CCCCCOC(=O)c1ccccc1C(=O)OCCCCC | inactive | inactive | inactive | inactive |  | inactive | inactive | inactive | inactive | inactive
9 | ClCc1cccnc1 | inactive | inactive | inactive | inactive |  | inactive | inactive | inactive | inactive | inactive
10 | C=C(C)CCl | inactive | inactive | inactive | inactive |  | inactive | inactive | inactive | inactive | inactive
11 | CCCC1COC(Cn2cncn2)(c2ccc(Cl)cc2Cl)O1 (centres undefined) | inactive | inactive | inactive |  |  | inactive | 31.2 µM (active) and 24.3 µM (active) | inactive | 34.4 µM (active) | inactive
12 | CC(C)NC(=O)N1CC(=O)N(c2cc(Cl)cc(Cl)c2)C1=O | inactive | inactive | inactive | inactive |  | inactive | inactive | inactive | 4.86 µM (active) and 15.4 µM (active) | inactive
13 | O=S(=O)(c1ccc(O)cc1)c1ccc(O)cc1 | inactive | inactive | 15.6 µM [inconclusive] (active) and 24.5 µM [inconclusive] (active) | 3.88 µM (active) and 1.93 µM (active) |  | inactive | inactive | inactive | inactive | inactive
14 | O=S(=O)(c1ccc(Cl)cc1)c1cc(Cl)c(Cl)cc1Cl | inactive | inactive | inactive |  | 48.6 µM (active) | inactive | inactive | inactive | inactive | inactive
15 | O=Cc1cccc(Oc2ccccc2)c1 | inactive | inactive | inactive |  |  | inactive | inactive | inactive | inactive | inactive
16 | CCOP(=S)(OCC)Oc1cnc2ccccc2n1 | inactive | inactive | inactive and 17.4 µM [inconclusive] (active) | inactive and 15.4 µM (active) |  | inactive | inactive | inactive | inactive and 10.9 µM (active) | inactive
17 | C1CC2OC2CC1C1CO1 (centres undefined) | inactive | inactive | inactive | inactive |  | inactive | inactive | inactive | inactive | inactive
18 | OCCN(CCO)CCO | inactive | inactive |  |  |  | inactive |  |  |  | 
19 | Clc1ccc(Cl)cc1 | inactive | inactive | inactive | inactive |  | inactive | inactive | inactive | inactive | inactive
20 | NCCc1ccc(O)cc1 | inactive | inactive | inactive | inactive and 68 µM (active) |  | inactive | inactive | inactive | inactive | inactive
21 | O=NN1CCCCCCC1 | inactive | inactive | inactive |  | inactive | inactive | inactive | inactive | inactive | inactive

Row | SMILES | outcome [1] | Potency [2] | Potency [3] | Potency [4] | Potency [5] | outcome [6] | Potency (Aromatase (Homo sapiens)) | outcome [7] | Potency [8] | Potency [9]
22 | CCCCCCCCCl | inactive |  | inactive | inactive |  | inactive | inactive | inactive | inactive | inactive
23 | CCCN(CCC)c1c([N+](=O)[O-])cc(C(F)(F)F)cc1[N+](=O)[O-] | inactive | inactive | inactive | inactive |  | inactive | inactive | inactive | inactive | inactive
24 | c1ccc(-c2ccccc2)cc1 | inactive | inactive | inactive | inactive |  | inactive | inactive | inactive | inactive | inactive
25 | COC(=O)c1ccccc1C(=O)OC | inactive | inactive | inactive | inactive |  | inactive | inactive | inactive | inactive | inactive
26 | CC(Oc1ccc(Cl)cc1Cl)C(=O)O (centres undefined) | inactive | inactive | inactive | inactive |  | inactive | inactive | inactive | inactive | inactive
27 | CN(C)[C@@H]1C(=O)C(C(N)=O)=C(O)[C@@]2(O)C(=O)C3=C(O)c4c(O)cccc4[C@@](C)(O)[C@H]3C[C@@H]12 | inactive | inactive |  |  |  | inactive | inactive | inactive | inactive | 
28 | CN1C(=O)CN=C(c2ccccc2)c2cc(Cl)ccc21 | inactive | inactive |  |  |  | inactive |  | inactive |  | 
29 | CCc1cccc(C)c1N(C(=O)CCl)C(C)COC (centres undefined) |  | inactive |  |  |  | inactive |  | inactive | inactive | 
30 | CC(NC(C)(C)C)C(=O)c1cccc(Cl)c1 (centres undefined) | inactive | inactive |  |  |  | inactive | inactive | inactive | inactive | 
31 | CC1OC(C)OC(C)O1 (centres undefined) |  | inactive |  |  |  | inactive | inactive | inactive | inactive | 
32 | Oc1ccccc1Cl | inactive | inactive |  |  |  | inactive | inactive | inactive | inactive | 
33 | Cc1cc(Cl)ccc1O | inactive | inactive |  |  |  | inactive | inactive | inactive | inactive | 
34 | O=c1[nH]c(=O)[nH]c(=O)[nH]1 | inactive | inactive |  |  |  | inactive | inactive | inactive | inactive | 
35 | Clc1cccc(Cl)c1Cl | inactive | inactive |  |  |  | inactive | inactive | inactive | inactive | 
36 | Clc1ccccc1Cl | inactive | inactive |  |  |  | inactive | inactive | inactive | inactive | 
37 | CC(C)(C)OOC(=O)c1ccccc1 | inactive | inactive |  |  |  | inactive | inactive | inactive | inactive | 
38 | Cc1cccc([N+](=O)[O-])c1 |  | inactive |  | inactive |  | inactive |  | inactive |  | inactive
39 | [O-][Cl+2]([O-])O |  | inactive | inactive | inactive |  | inactive | inactive | inactive | inactive | inactive
40 | CN(C)N=O | inactive | inactive |  |  |  | inactive | inactive | inactive | inactive | 
41 | CCOP(=S)(OCC)SCCSCC | inactive | inactive |  |  |  | inactive | inactive | inactive | inactive | 
42 | COCCl | inactive | inactive |  |  |  | inactive | inactive | inactive | inactive | 

Row | SMILES | outcome [1] | Potency [2] | Potency [3] | Potency [4] | Potency [5] | outcome [6] | Potency (Aromatase (Homo sapiens)) | outcome [7] | Potency [8] | Potency [9]
43 | OC(O)C(Cl)(Cl)Cl | inactive | inactive |  |  |  | inactive | inactive | inactive | inactive | 
44 | CCC[N+](=O)[O-] | inactive | inactive |  |  |  | inactive | inactive | inactive | inactive | 
45 | CCN(CC)CCO | inactive | inactive |  |  |  | inactive | inactive | inactive | inactive | 
46 | CCCCN(CCCC)SN(C)C(=O)Oc1cccc2c1OC(C)(C)C2 |  | inactive | inactive | inactive and 54.5 µM (active) |  | inactive | inactive | inactive | inactive | 
47 | CC(C)(Cl)Cl | inactive | inactive |  |  |  | inactive | inactive | inactive | inactive | 
48 | C=CC(N)=O |  | inactive | inactive | inactive | inactive | inactive | inactive | inactive | inactive | inactive
49 | C=CCO |  | inactive |  |  |  | inactive | inactive | inactive | inactive | 
50 | CC(C)(C)C(O)(CCc1ccc(Cl)cc1)Cn1cncn1 (centres undefined) | inactive | inactive |  |  |  | inactive | 27.6 µM (active) and 48.6 µM (active) | inactive | inactive | 
51 | O=c1ccc(=O)[nH][nH]1 | inactive | inactive |  |  |  | inactive | inactive | inactive | inactive | 
52 | C#CC(C)(C)NC(=O)c1cc(Cl)cc(Cl)c1 | inactive | inactive |  |  |  | inactive | inactive | inactive | inactive | 
53 | C[C@]12CC[C@H]3[C@@H](CC[C@@]45O[C@@H]4C(O)=C(C#N)C[C@]35C)[C@@H]1CC[C@@H]2O |  | inactive |  |  |  | inactive | inactive | inactive | inactive | 
54 | COC(=O)c1ccccc1N | inactive | inactive |  |  |  | inactive | inactive | inactive | inactive | 
55 | Nc1ccc(Cc2ccc(N)cc2)cc1 | inactive | inactive |  |  |  | inactive | inactive | inactive | 30.1 µM (active) | 
56 | O=[N+]([O-])c1ccc(Oc2ccc(Cl)cc2Cl)cc1 | inactive | inactive |  |  |  | inactive | inactive | inactive | inactive | 
57 | Nc1ccc(Oc2ccc(N)cc2)cc1 |  | inactive |  |  |  | inactive | 54.5 µM (active) | inactive | 11 µM (active) | 
58 | CCCCCCCCCCCC#N | inactive | inactive |  |  |  | inactive | inactive | inactive | inactive | 
59 | CCC(C)(CC)c1cc(NC(=O)c2c(OC)cccc2OC)on1 | inactive | inactive |  |  |  | inactive | inactive | inactive | 61.3 µM (active) | 
60 | CC(C)C#N | inactive | inactive |  |  |  | inactive | inactive | inactive | inactive | 
61 | CCNc1nc(NC(C)C)nc(SC)n1 | inactive | inactive |  |  |  | inactive | inactive | inactive | inactive | 
62 | NCC(O)c1ccc(O)cc1 (centres undefined) | inactive | inactive |  |  |  | inactive | inactive | inactive | inactive | 
63 | c1ccc2c(c1)Oc1ccccc1O2 | inactive | inactive |  |  |  | inactive | inactive | inactive | inactive | 

— PubChem BioAssay (Tox21)
